From PubChem
E coli growth-1 = blocks Escherichia coli growth. OD600, 23 h; active compounds read low. OD600 absorbance (no concentration beside the values). hit rate 0.21% among 330,000;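 active = OD600 absorbance below the run mean of sample wells minus 3.6 SD, in any replicate, cut at about 0.56 in these data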
Calb FLC = C. albicans growth modulation with fluconazole. C. albicans CaCi-2 (fluconazole-resistant clinical isolate) + fluconazole, Alamar Blue growth, 48 h. growth inhibition, % (test concentration not listed). hit rate 0.57% among 300,000. AID 1979;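 active = growth inhibition above about 58% in most replicates, limit read from the data, passing the limit was not always enough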;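 note: all wells also contain fluconazole at 8 µg/ml as a sub-toxic cotreatment; 0% = median of DMSO wells and 100% = median of geldanamycin control wells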
E coli growth-2 = reduces bacterial viability in AddAB counter-screen | E. coli V3065 growth, OD600 absorbance, 18 h | inhibition, % at 11.9 µM | hit rate 0.27% among 330,000 | AID 449728;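 active = inhibition above the campaign's mean inhibition across all tested compounds plus 3 SD, cut at about 9.9% in these data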;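 note: uninfected addAB+ strain grown without phage in ampicillin broth; 0% = DMSO wells and 100% = ciprofloxacin 0.95 µg/ml wells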
Tat export inh = blocks Tat-dependent protein export in E. coli; E. coli MC4100 TorA-mCherry Tat export, fluorescence; inhibition, % at 10 µM; hit rate 0.036% among 340,000; AID 488895;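 active = mean replicate inhibition at least 50% and at least half of replicates individually reaching 50%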;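 note: exported cargo escapes ClpAP degradation while cytoplasmic cargo is degraded and loses fluorescence; 0% = median of neutral control wells and 100% = median of NaSCN control wells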
phage Ecoli inh = E. coli growth loss with phage present. growth absorbance. inhibition, % at 11.9 µM. hit rate 0.26% among 360,000. AID 651602; in the data active = inhibition above about 11%
AddAB inh = less growth of phage-infected E. coli with AddAB; inhibition, % at 11.9 µM; hit rate 0.29% among 330,000; AID 435030; E. coli expressing H. pylori AddAB, absorbance growth; in the data active = inhibition above about 12%;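 note: 0% = vehicle wells of infected cells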
An asterisk follows results filed as active; ? = inconclusive; . = no result given. Sampled rows, rich in hits. Any-hit rate of the full collection: about 0.9%.

SMILES	E coli growth-1	Calb FLC	E coli growth-2	Tat export inh	phage Ecoli inh	AddAB inh
CCOC(=O)c1ccccc1NC(=O)c1cccc([N+](=O)[O-])c1	0.65	108*	1	1	2	0
C#CCOCCOCCOCCNc1nc(N2CCOCC2)nc(N2CCN(C(=O)C(Cc3ccc(O)cc3)n3cc(C(N)C(C)CC)nn3)CC2)n1 (stereo not drawn)	0.72	.	.	.	.	.
CCCCCC(=O)NNC(=S)NC(=O)c1cccc([N+](=O)[O-])c1	0.62	85*	-2	-6	0	1
CCOc1cc(C=NNC(=O)CN2CCCCC2)ccc1OCc1ccccc1	0.75	.	.	.	.	.
Cc1ccccc1OCC(=O)NN=Cc1cccc2cccnc12	0.66	.	.	.	.	.
COc1ccc(NC(=O)CSc2nnc(Cc3cccn3C)n2-c2ccc(OC)cc2)cc1	0.72	4	0	4	2	3
CNC(=S)N1N=C(c2ccccc2)CC1c1ccccc1Cl (stereo not drawn)	0.67	65*	0	1	2	1
Cc1ccc(/C=N/NS(=O)(=O)c2ccc([N+](=O)[O-])cc2)o1	.	5	-2	3	3	3
O=C1CC(c2ccc(S(=O)(=O)NCc3ccncc3)cc2)CN1 (stereo not drawn)	0.73	2	1	-8	13*	4
CC[C@@]12C(=O)N(c3cccc(F)c3)C(=O)N1C(c1ccc(OC)cc1)C1C(=O)N(C(C)(C)C)C(=O)C12 (stereo partly drawn)	0.69	.	.	.	.	.
COc1ccccc1NC(=O)c1ccc2nc(C)sc2c1	0.72	28	-1	12	2	0
Cc1c(CCOC(=O)C23CC4(C)CC(C)(CC(C)(C4)C2)C3)sc[n+]1CC(=O)c1ccccc1	0.62	113*	-2	4	8	0
O=c1c(O)c(-c2cc(O)c(O)c(O)c2)oc2cc(O)cc(O)c12	.	.	10*	9	10	11
CCCCCCCC(=O)N/N=C/c1ccc([N+](=O)[O-])o1	.	101*	-2	-3	3	4
COc1ccc(CCNC(=O)c2c(O)c3ccccc3n(C)c2=O)cc1	0.7	96*	5	-6	3	8
CO[C@@]1(NC(=O)C2SC(=C(C(N)=O)C(=O)O)S2)C(=O)N2C(C(=O)O)=C(CSc3nnnn3C)CSC21 (stereo partly drawn)	0.061*	.	.	.	.	.
N/C(Cc1ccc(Cl)cc1Cl)=N\OC(=O)c1ccccc1	0.7	118*	-3	-7	4	2
COc1cccc(C=NNC(=O)C(=O)NCc2ccco2)c1OC	0.69	.	.	.	.	.
Cc1cccnc1Nc1nc(-c2ccccn2)cs1	0.5*	-5	2	-3	3	3
Cc1ccc(C(=O)N/C(=C\c2ccc(-c3ccc(Br)cc3)o2)C(=O)NCCCN(C)C)cc1	0.5*	11	-2	8	3	0
COc1ccc(C(=O)NN=Cc2coc3ccc(C)cc3c2=O)cc1	0.65	.	.	.	.	.
COC(=O)c1ccc(NN=Cc2cc([N+](=O)[O-])cc(OC)c2O)cc1	0.73	.	.	.	.	.
C=CCN1C(=O)/C(=C/c2ccc(O)cc2)SC1=Nc1nccs1	0.65	.	.	.	.	.
O=C1/C(=C\c2cccnc2)SC(=S)N1C1CCS(=O)(=O)C1 (stereo not drawn)	0.67	91*	0	0	.	0
CC(=O)Nc1cccc(NC(=O)C2CCCN2C(=O)Nc2ccc(Cl)cc2)c1 (stereo not drawn)	0.66	114*	-2	-11	2	1
SMILES	E coli growth-1	Calb FLC	E coli growth-2	Tat export inh	phage Ecoli inh	AddAB inh
COCc1cc(C=NNC(=O)Cc2ccc(OC)cc2)ccc1OC	0.73	.	.	.	.	.
c1ccc(-c2nnsc2-c2ccccc2)cc1	0.68	8	-2	-4	-2	2
CC(=O)OCc1c(COC(C)=O)[n+](=O)c2ccccc2n1[O-]	0.47*	27	6	-10	10	9
COCc1nnc(NC(=O)c2ccc(S(=O)(=O)N3CCCc4ccccc43)cc2)o1	0.71	92*	-4	0	0	0
CNC(=S)NN=C(C)c1ccc(C)c(C)c1	0.72	.	.	.	.	.
CNCC(CC1CCCCC1)NCC(Cc1ccccc1)NCCC12CC3CC(CC(C3)C1)C2 (stereo not drawn)	0.06*	.	.	.	.	.
CC(=O)N(Cc1ccc(F)cc1)C1=C(NCCc2ccccc2)C(=O)c2ccccc2C1=O	0.72	87*	0	0	0	-3
COc1c(Br)cc([N+](=O)[O-])c(OC)c1C(=O)NC(=O)Nc1c(Cl)cccc1Cl	0.63	84*	-3	-2	1	-3
NS(=O)(=O)c1ccc(NN=Cc2ccc(C(=O)O)cc2)c([N+](=O)[O-])c1	0.7	.	.	.	.	.
CCc1ccc(Nc2n[n+](-c3ccccc3)c(-c3c(Cl)cccc3Cl)s2)cc1	0.47*	20	8	13	4	8
COC(=O)c1c(NC(=O)C2Cc3ccccc3C(=O)O2)sc2c1CCCC2 (stereo not drawn)	0.67	45	0	4	6	0
NNC(=S)Nc1cccc(Cl)c1	0.69	92*	-3	-1	4	-4
COC1C(OC(N)=O)C(O)C(Oc2ccc3c(O)c(NC(=O)c4ccc(O)c(CC=C(C)C)c4)c(=O)oc3c2C)OC1(C)C (stereo not drawn)	0.38*	.	.	.	.	.
N#Cc1cccc(NC(=O)Nc2cccs2)c1	0.54*	1	5	2	5	6
O=C(N/N=C/c1c(O)n(-c2ccccc2Cl)c(=O)c2ccccc12)c1cccnc1	0.64	?	.	7	5	.
Cc1cc(Cl)ccc1NC(=S)NCCC(c1ccccc1)c1ccccc1	0.73	-16	13*	10	3	11
CSCCC1NC2(C(=O)Nc3c(Cl)cccc32)[C@@H]2C(=O)N(C3CCCC3)C(=O)[C@H]12 (stereo partly drawn)	0.67	55	1	-1	1	2
COc1ccc(C)cc1Nc1n[n+](-c2ccccc2)c(-c2ccc(N(C)C)cc2)s1	0.68	105*	2	4	3	4
CCN(CC)c1nc(-c2ccccn2)nc(-c2ccccc2)c1C#N	0.68	103*	3	-8	2	1
CCNc1nc(N)nc(-c2cc(Cl)ccc2O)n1	0.65	80*	1	-2	.	3
O=C(NN=C1CCc2ccccc21)C1CC1	0.71	.	.	.	.	.
C#CCOCCOCCOCCNc1nc(N2CCN(C(=O)C(CCC(=O)O)n3cc(C(N)CCCCN)nn3)CC2)nc(N2CCN(C(=O)C(CCCN=C(N)N)n3cc(C(N)C(C)CC)nn3)CC2)n1 (stereo not drawn)	0.71	.	.	.	.	.
On1c(-c2ccccc2)nc2ccccc21	0.63	18	6	0	3	6
COc1ccc(C(CC2OC(=O)c3ccccc32)=NNC(N)=O)cc1 (stereo not drawn)	0.73	.	.	.	.	.
CN1/C(=C/c2cccc[n+]2CCO)Sc2ccccc21	0.61	0	0	-4	-1	1
C(=Nn1cnnc1)c1ccc(N2CCOCC2)cc1	0.69	.	.	.	.	.
O=[N+]([O-])CC(c1ccccc1)P(=O)(c1ccccc1)c1ccccc1 (stereo not drawn)	0.68	94*	-1	-12	1	0
CC(=O)c1sc(NC(=O)CCS(=O)(=O)c2ccccc2)nc1C	0.68	86*	-1	-14	1	0
CN1C(=O)/C(=C\C(=O)c2cccs2)c2ccccc21	.	97*	.	-6	0	.
CCn1c(NC(=O)c2cccs2)nc2ccccc21	0.71	78*	-5	-3	1	-2
